Reference: ChEMBL document CHEMBL1157539, “Thousands of chemical starting points for antimalarial lead identification” (Nature, 2010)

Tested on: Plasmodium falciparum
Assay: GSK_TCMDC: Inhibition of Plasmodium falciparum 3D7 in whole red blood cells, using parasite LDH activity as an index of growth. Test compounds present at 2uM
Type: functional

Structure (SMILES)	Inhibition [%]
Cl.O=C(Nc1ccc2c(c1)CCN(C1CCC1)CC2)c1ccc(-c2cn3ccccc3n2)cc1	100
CCCCN(CCCC)CCC(O)C(=Cc1ccc(Cl)cc1Cl)c1ccc(C(F)(F)F)cc1N (stereo not drawn)	100
CC(=O)c1ccc(-c2ccc(C(=O)NCCCCN3CCC(c4ccc5c(c4OCC(N)=O)CCCC5)CC3)cc2)s1	90
OC(CNC1CCCCC1)Cn1c2ccc(Br)cc2c2cc(Br)ccc21 (stereo not drawn)	98
O=C(Nc1ccc(Br)cc1)N(CCN1CCOCC1)CC(O)COCc1ccc(F)cc1.O=C(O)C(F)(F)F (stereo not drawn)	90
CNCCNCc1cccc(-c2ccc(-c3nc4cc(C(F)(F)F)ccc4[nH]3)cc2)c1.O=C(O)C(F)(F)F	100
O=S(=O)(Nc1ccc(CCN2CCCCC2CCN2CCCC2)cc1)c1ccc(-c2ccccc2)cc1 (stereo not drawn)	98
O=C(/C=C/c1ccc(Cl)c(Cl)c1)NCCCCCCN1CCN(C(=O)Nc2ccc(Cl)c(C(F)(F)F)c2)CC1	99
CCCCCOc1ccc(C(O)C(CCC(CN2CCCCCC2)C(O)c2ccc(OCCCCC)cc2)CN2CCCCCC2)cc1.Cl (stereo not drawn)	99
N#Cc1ccc(C(=O)NC2CCN(CCCCCNC(=O)/C=C/c3ccc(Cl)c(Cl)c3)CC2)cc1	98
Cc1cccc2nc(-c3cccc(-c4ccc(NC(=O)c5ccncc5)cc4)c3)[nH]c12	98
COc1cccc(CNC[C@@H](O)[C@H](Cc2ccccc2)NC(=O)c2cc(C(C)C)cc(N3CCCC3=O)c2)c1	95
CC1CCCCC1N(C)C1CCN(CCCNC(=O)C=Cc2ccc(Cl)cc2Cl)CC1 (stereo not drawn)	100
